Records with an inconclusive call do not appear. Active and inactive are the calls of the source. Calls follow the shape of the dose curve; as a rule, active = well fitted curve in the direction sought with a large enough effect; inconclusive = small, poorly fitted or top-dose-only effect, or another doubt; inactive = no such curve, though single readings can be large or run the other way.

Outcome data for 30 compounds are collected here from PubChem BioAssay AID2620 (National Center for Advancing Translational Sciences (NCATS), 2010).

The assay concerns the target Pyruvate kinase PKM (Homo sapiens) (UniProt P14618). Nature of the assay: Secondary LDH Assay for Activators of Human Pyruvate Kinase M1 Isoform: for Probe SAR. As to conditions: purified hPK-M1, LDH-coupled NADH fluorescence kinetic; series mostly up to 58.2 µM. In short, it runs like this: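 10 nM hPK-M1 coupled to 1 uM LDH, with 0.1 mM PEP, 4.0 mM ADP, 0.2 mM NADH, 50 mM Tris pH 8.0, 200 mM KCl, 15 mM MgCl2 (final). NADH fluorescence depletion followed kinetically 3-6 min; initial rates normalized to uninhibited controls.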

Chain of Pyruvate kinase PKM (Homo sapiens) (P14618 whole entry, looked up, canonical isoform): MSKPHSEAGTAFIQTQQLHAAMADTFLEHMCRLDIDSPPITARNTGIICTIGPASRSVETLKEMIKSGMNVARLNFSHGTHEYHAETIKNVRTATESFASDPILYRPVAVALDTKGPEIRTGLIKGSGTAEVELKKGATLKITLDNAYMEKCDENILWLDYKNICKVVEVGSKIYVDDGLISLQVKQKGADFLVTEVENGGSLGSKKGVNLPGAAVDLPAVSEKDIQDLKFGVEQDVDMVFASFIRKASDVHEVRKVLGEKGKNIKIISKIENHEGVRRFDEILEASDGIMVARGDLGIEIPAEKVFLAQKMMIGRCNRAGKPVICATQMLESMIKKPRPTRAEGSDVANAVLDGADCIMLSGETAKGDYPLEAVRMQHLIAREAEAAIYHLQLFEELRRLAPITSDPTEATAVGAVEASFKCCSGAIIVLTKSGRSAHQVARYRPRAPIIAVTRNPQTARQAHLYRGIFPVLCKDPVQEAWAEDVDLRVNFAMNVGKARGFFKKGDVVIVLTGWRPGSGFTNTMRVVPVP

Consider `COc1cccc(N2C(=O)c3ccccc3C2=O)n1`, for which the result was inactive.
As for `Cc1ccc(NS(=O)(=O)c2ccc(F)cc2)cc1C`, the entry is “inactive”; as for `Cc1ccc(NS(=O)(=O)c2ccc3c(c2)n(C)c(=O)n3C)cc1C`, “inactive”; as for `O=C1CCc2cc(S(=O)(=O)Nc3ccccc3Cl)ccc2N1`, “inactive”.
As for `Cc1ccc2nc(-c3cccs3)c(Nc3ccccc3)n2c1`, the entry is “inactive”; as for `O=C1CCc2cc(S(=O)(=O)Nc3ccc(F)c(Cl)c3)ccc2N1`, “inactive”; as for `O=C1CCc2cc(Cl)c(S(=O)(=O)Nc3ccc(Cl)c(Cl)c3)cc2N1`, “inactive”.
Consider `CCNc1cccc(S(=O)(=O)N2CCCN(S(=O)(=O)c3ccc4c(c3)OCCO4)CC2)c1`, for which the result was inactive.
For the compound `O=C1c2ccccc2C(=O)N1c1ccc(Cl)cc1`, the compound was classed as inactive.
As for `Cc1ccc(NS(=O)(=O)c2cc3c(cc2N(C)C)NC(=O)CC3)cc1C`, the entry is “inactive”; as for `COc1cc(F)c(S(=O)(=O)N2CCCN(S(=O)(=O)c3cccc(N)c3)CC2)c(F)c1`, “inactive”; as for `O=C1c2ccccc2C(=O)N1c1cncc2ccccc12`, “inactive”.
Take `Cc1ccc(OC2=NS(=O)(=O)c3ccccc32)cc1`: the call was inactive.
With `O=C1c2ccccc2C(=O)N1Cc1ccccn1` the entry was “inactive”; with `COc1ccc(NS(=O)(=O)c2ccc3c(c2)CCC(=O)N3)cc1`, “inactive”; with `Cc1ccc(N2C(=O)c3ccccc3C2=O)c(C)c1`, “inactive”.
With `Fc1ccccc1-c1ccc(-c2nc3ccc(Cl)cn3c2Nc2ccc(Cl)cc2)o1` the entry was “inactive”.
With `Cc1ccc(NS(=O)(=O)c2cc3c(cc2Br)NC(=O)CO3)cc1C` the entry was “inactive”; with `O=C1CCc2cc(S(=O)(=O)Nc3ccc4c(c3)CCC4)ccc2N1`, “inactive”.
Consider `O=C1CCc2cc(S(=O)(=O)Nc3cccc(C(F)(F)F)c3)ccc2N1`, for which the compound was called inactive.
For the compound `CNc1cccc(S(=O)(=O)N2CCCN(S(=O)(=O)c3ccc4c(c3)OCCO4)CC2)c1`, the call was inactive.
As for `O=S(=O)(c1ccc2c(c1)OCCO2)N1CCN(S(=O)(=O)c2c(F)cccc2F)CC1`, the entry is “inactive”; as for `Cc1ccc(NS(=O)(=O)c2ccc3c(c2)CC(=O)N3C)cc1C`, “inactive”; as for `Cc1ccc(NS(=O)(=O)c2ccc3ccccc3c2)cc1C`, “inactive”.
For `COc1ccccc1NS(=O)(=O)c1ccc2c(c1)CCC(=O)N2`, the outcome was inactive.
With `Cc1ccc(NS(=O)(=O)c2cc3c(cc2N2CCC2)NC(=O)CC3)cc1C` the entry was “inactive”.
In the case of `Cc1ccc(NS(=O)(=O)c2cc3c(cc2C)NC(=O)CO3)cc1C`, the call was inactive.
Take `CC(C)Nc1cccc(S(=O)(=O)N2CCCN(S(=O)(=O)c3ccc4c(c3)OCCO4)CC2)c1`: the outcome was inactive.
As for `Cc1ccc(NS(=O)(=O)c2cccc(C(=O)O)c2)cc1C`, the entry is “inactive”.
With `Cc1ccn2c(NC3CCCCC3)c(-c3ccc(C)o3)nc2c1` the entry was “inactive”.
